Results as given in PubChem BioAssay.
Activity calls are given as the source filed them. Unless noted, no rule for the calls is given here.

Legend:
[1] = HepG2 liver cancer cell viability effects, profiling panel, resazurin fluorescence, 24 h, PK04 Diversity Set (AID 1172); settings: higher = more signal
[2] = basal S. cerevisiae growth modulation, no modifier, primary screen, OD600, strain BY4716, 24 h, basal condition (AID 1173); settings: OD600, 24 h, higher = more signal, called active from +8 up or from −8 down
[3] = MM1S myeloma cell viability, profiling panel, resazurin fluorescence, basal, 24 h, PK04 Diversity Set (AID 1174); settings: higher = more signal, called active from +8 up or from −8 down;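 also: MM1S multiple myeloma cell line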
[4] = biological target: Dihydroorotate dehydrogenase (quinone), mitochondrial (Plasmodium falciparum (isolate 3D7)) (UniProt Q08210); assay: PfDHODH enzyme inhibitors, primary screen, biochemical, C-terminal His tag, absorbance 600 nm (AID 1175); settings: DCIP absorbance 600 nm, higher = more signal, called active from +8 up or from −8 down;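 also: recombinant parasite enzyme with a five histidine tag at its C terminus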
[5] = P. aeruginosa biofilm formation inhibitors, primary screen, strain PAO1, LB-PBS medium, absorbance 600 nm (AID 1176); settings: P. aeruginosa PAO1 growth/biofilm, A600, 12 h; higher = more signal
[6] = S. cerevisiae RM11-1a growth modifiers, primary screen, strain RM11-1a, OD600, basal, 24 h (AID 1177); settings: OD600, 24 h, higher = more signal, called active from +8 up or from −8 down;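 also: cultures grown under basal conditions with no added stressor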
[7] = E. coli acrAB mutant growth effects, primary screen, E. coli filamentation inducers, strain DRC39, OD650, 24 h (AID 1178); settings: higher = more signal, called active from +8 up or from −8 down;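 also: growth measured as culture turbidity by optical density at 650 nm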
[8] = E. coli acrAB mutant growth effects, primary screen, E. coli filamentation inducers, strain DRC39, OD650, 48 h (AID 1179);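 also: screen aims at cell division blockers that make cells filament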; settings: E. coli DRC39 delta-acrAB growth, higher = more signal, called active from +8 up or from −8 down
[9] = RPMI8226 myeloma cell viability, profiling panel, resazurin fluorescence, basal, 24 h, PK04 Diversity Set (AID 1180); settings: higher = more signal;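 also: RPMI8826 multiple myeloma cell line at 5000 cells per well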
[10] = biological target: E3 ubiquitin-protein ligase XIAP (Homo sapiens) (UniProt P98170); assay: XIAP binders, primary screen, biophysical, small-molecule microarray, fluorescence 635 nm (AID 1181); settings: small-molecule microarray binding, higher = more signal;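 also: score merges 667 nm emission and signal to noise over triplicate slides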
[11] = system: XIP peptide (Xip251-270) binding; assay: small-molecule binders of XIP peptide, primary screen, biochemical, small-molecule microarray, fluorescence 635/667 nm, 0.1 µg/mL protein (AID 1182); settings: fluorescent protein binding, 635 nm, higher = more signal, called active from +8 up or from −8 down
[12] = system: XIP peptide (Xip251-270); assay: small-molecule binders of XIP peptide, primary screen, biochemical, small-molecule microarray, fluorescence 635/667 nm, 0.5 µg/mL protein (AID 1183); settings: small-molecule microarray binding, fluorescence 635 nm; higher = more signal
[13] = Plasmodium falciparum growth inhibition, primary screen, strain 3D7, DAPI fluorescence, 100 nL (AID 1184);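 also: parasites grown inside human red blood cells in medium with human serum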; settings: P. falciparum 3D7 growth, 3 d, higher = more signal
[14] = biological target: Homeobox protein Hox-A13 (Mus musculus) (UniProt Q62424); assay: inhibitors of HoxA13-DNA binding, primary screen, biochemical, fluorescence polarization, labeled oligonucleotide (AID 1185); settings: 15 min, higher = more signal, called active from +8 up or from −8 down
[15] = inhibitors of hydroxyurea-induced Chk1 phosphorylation, primary screen, imaging, HeLa, phospho-Chk1 antibody, percent positive cells (AID 1186); settings: hydroxyurea-induced phospho-Chk1 immunofluorescence imaging, higher = more signal
[16] = inhibitors of hydroxyurea-induced Chk1 phosphorylation, primary screen, imaging, HeLa, phospho-Chk1 nuclear intensity (AID 1187); settings: hydroxyurea-induced phospho-Chk1 immunofluorescence imaging, higher = more signal

Chain of Homeobox protein Hox-A13 (Mus musculus) (Q62424 whole entry, looked up): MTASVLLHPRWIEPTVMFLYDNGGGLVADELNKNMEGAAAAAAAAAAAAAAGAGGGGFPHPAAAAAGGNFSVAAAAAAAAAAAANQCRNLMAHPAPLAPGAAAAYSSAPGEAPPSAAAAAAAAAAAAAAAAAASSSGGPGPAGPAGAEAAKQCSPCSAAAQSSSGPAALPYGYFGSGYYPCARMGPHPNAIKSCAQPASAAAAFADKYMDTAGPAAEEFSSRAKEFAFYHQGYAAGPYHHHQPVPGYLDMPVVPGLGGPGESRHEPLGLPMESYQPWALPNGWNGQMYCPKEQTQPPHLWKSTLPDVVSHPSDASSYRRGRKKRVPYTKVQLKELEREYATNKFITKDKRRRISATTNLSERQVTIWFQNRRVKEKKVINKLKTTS
Chain of E3 ubiquitin-protein ligase XIAP (Homo sapiens) (P98170 whole entry, looked up): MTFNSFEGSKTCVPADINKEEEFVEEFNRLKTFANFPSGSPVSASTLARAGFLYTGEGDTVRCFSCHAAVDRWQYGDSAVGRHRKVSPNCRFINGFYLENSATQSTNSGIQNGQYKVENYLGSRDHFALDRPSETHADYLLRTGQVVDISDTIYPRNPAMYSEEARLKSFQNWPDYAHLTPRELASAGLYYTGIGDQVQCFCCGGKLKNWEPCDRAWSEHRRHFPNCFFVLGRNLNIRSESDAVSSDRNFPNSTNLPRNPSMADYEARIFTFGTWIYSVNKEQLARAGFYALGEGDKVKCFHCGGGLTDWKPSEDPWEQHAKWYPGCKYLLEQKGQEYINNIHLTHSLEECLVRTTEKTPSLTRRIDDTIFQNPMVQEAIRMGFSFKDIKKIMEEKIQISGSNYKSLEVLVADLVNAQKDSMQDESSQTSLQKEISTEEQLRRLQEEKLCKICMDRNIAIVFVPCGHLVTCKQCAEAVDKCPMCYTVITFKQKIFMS
Chain of Dihydroorotate dehydrogenase (quinone), mitochondrial (Plasmodium falciparum (isolate 3D7)) (Q08210 whole entry, looked up): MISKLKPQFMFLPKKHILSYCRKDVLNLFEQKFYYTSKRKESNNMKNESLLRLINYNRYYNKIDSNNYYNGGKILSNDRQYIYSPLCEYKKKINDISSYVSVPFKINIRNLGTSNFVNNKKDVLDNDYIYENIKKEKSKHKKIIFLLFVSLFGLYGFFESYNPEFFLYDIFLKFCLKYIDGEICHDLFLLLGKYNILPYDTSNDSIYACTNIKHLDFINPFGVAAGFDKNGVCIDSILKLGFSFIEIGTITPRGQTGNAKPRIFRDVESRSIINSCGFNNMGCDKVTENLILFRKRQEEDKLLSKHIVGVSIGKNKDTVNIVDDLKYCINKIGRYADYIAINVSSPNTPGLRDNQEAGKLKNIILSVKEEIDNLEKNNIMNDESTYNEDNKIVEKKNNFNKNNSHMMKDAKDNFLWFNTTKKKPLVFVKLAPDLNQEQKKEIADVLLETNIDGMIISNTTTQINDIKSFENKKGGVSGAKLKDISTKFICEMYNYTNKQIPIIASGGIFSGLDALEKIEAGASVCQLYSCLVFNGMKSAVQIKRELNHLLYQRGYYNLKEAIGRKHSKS

Row | Structure (SMILES) | z-score [1] | z-score [2] | z-score [3] | composite z-score [4] | z-score [5] | z-score [6] | z-score [7] | z-score [8] | z-score [9] | composite z-score [10] | composite z-score [11] | composite z-score [12] | z-score [13] | z-score [14] | z-score [15] | z-score [16]
1 | COC(=O)[C@@]1(Cc2ccc(F)cc2)[C@H]2c3cc(C(=O)N4CCCC4)n(CCCNc4ncc(C(F)(F)F)cc4Cl)c3C[C@H]2CN1C(=O)c1ccccc1 | -0.461 | 2.05 (inactive) | -2.38 (inactive) | 0.308 (inactive) | 1.03 (inactive) | 1.65 (inactive) | -0.645 (inactive) | -0.681 (inactive) | -2.34 | 0.426 | 0.1 (inactive) | 0.716 | -1.41 | -4.2 (inactive) | 0.919 (inactive) | 0.259 (inactive)
2 | C=CC[C@@]1(C(=O)NCCN2CCOCC2)N=C(c2ccc(OCCCO)cc2)O[C@@H]1c1ccccc1N=[N+]=[N-] | -0.1 | -0.0089 (inactive) | -1.05 (inactive) | 1.61 (inactive) | 1.61 (inactive) | 2.17 (inactive) | 0.2 (inactive) | -0.0194 (inactive) | -0.614 | 0.107 | 2.32 (inactive) | -0.0559 | -2.21 | -6.17 (inactive) | 0.003 (inactive) | -0.0928 (inactive)
3 | O=C(N1CCCCC1)[C@]1(Cc2ccccc2)N=C(c2ccc(OCCCO)cc2)O[C@@H]1c1ccccc1 | 0.0053 | -1.88 (inactive) | -2.94 (inactive) | -0.0047 (inactive) | 0.208 (inactive) | 1.02 (inactive) | 0.137 (inactive) | -0.829 (inactive) | -3.93 | 0.205 | 0.0557 (inactive) | 0.657 | -2.79 | -4.71 (inactive) | -0.6 (inactive) | -0.641 (inactive)
4 | C[N+](C)(C)CCCCCCNC(=O)[C@@H]1C[C@@H]2C(=O)N[C@@H](Cc3ccccc3)C(=O)N2[C@@H]1c1cccc(OCCO)c1 | 0.844 | -0.393 (inactive) | 0.328 (inactive) | -0.0631 (inactive) | -0.27 (inactive) | 0.153 (inactive) | 1.14 (inactive) | 1.35 (inactive) | 0.755 | 0.0905 | 0.694 (inactive) | 0.814 | -0.145 | -4.83 (inactive) | -0.362 (inactive) | -0.398 (inactive)
5 | C=CCNC(=O)[C@@H]1[C@H]2C(=O)O[C@H](c3ccccc3)[C@H](c3ccccc3)N2[C@H](c2ccccc2OCCO)[C@@]12C(=O)N(C(=O)OCCOC)c1ccccc12 | -1.59 | 1.86 (inactive) | -1.12 (inactive) | 0.693 (inactive) | 2.26 (inactive) | 3.27 (inactive) | 0.0191 (inactive) | -0.476 (inactive) | -1.65 | -0.0559 | 3.44 (inactive) | 0.737 | -1.16 | -4.27 (inactive) | 0.115 (inactive) | 0.494 (inactive)
6 | CC(C)NC(=O)[C@@]1(c2ccc([N+](=O)[O-])cc2)CC(=O)N(C2CCCCC2)[C@@H]1c1ccc(CO)cc1I | -0.752 | -0.148 (inactive) | 0.507 (inactive) | 0.968 (inactive) | -0.0469 (inactive) | 1.4 (inactive) | 0.543 (inactive) | 0.0026 (inactive) | 0.636 | -0.177 | 0.46 (inactive) | 0.697 | -1.63 | -4.64 (inactive) | 0.1 (inactive) | 0.635 (inactive)
7 | CCOC(=O)C1=C[C@@H](C(C)(C)C)N(S(=O)(=O)c2ccc(C)cc2)[C@H]1c1ccc(F)cc1 | -0.457 | 2.32 (inactive) | -0.544 (inactive) | 0.412 (inactive) | -0.116 (inactive) | 1.78 (inactive) | -0.731 (inactive) | -0.791 (inactive) | -2.36 | -0.02 | 0.475 (inactive) | 0.106 | -1.92 | -0.636 (inactive) | -0.324 (inactive) | -0.725 (inactive)
8 | CC(=O)NCCCC[C@@H]1NC(=O)[C@@H]2C[C@H](C(=O)NCCCCCNC(=O)CS)[C@H](c3cccc(OCCO)c3)N2C1=O | 0.77 | -0.719 (inactive) | 1.37 (inactive) | -29.3 (active) | 0.879 (inactive) | -0.86 (inactive) | 0.295 (inactive) | -0.171 (inactive) | 0.739 | -0.13 | 1.84 (inactive) | 0.471 | 0.246 | -3.21 (inactive) | -0.224 (inactive) | -0.27 (inactive)
9 | CCS[C@H]1[C@@H](C(=O)O)[C@H](c2ccc(C)cc2)N(S(=O)(=O)c2ccc(C)cc2)[C@@H]1CC | 0 | 0.788 (inactive) | -0.751 (inactive) | -1.03 (inactive) | 0.257 (inactive) | -0.0137 (inactive) | -0.419 (inactive) | 0.843 (inactive) | -0.702 | -0.167 | 0.458 (inactive) | 0.327 | 0.184 | -2.35 (inactive) | -0.72 (inactive) | -0.307 (inactive)
